Source: paper PMC7862700, “An all-to-all approach to the identification of sequence-specific readers for epigenetic DNA modifications on cytosine”

Experiments:
Assay in all cases: DAPPL (digital affinity profiling via proximity ligation, sequencing); 10 mM Tris-HCl pH 7.5, 50 mM NaCl, 1 mM DTT, 4% glycerol, room temperature, 30 min; GST-TFs on glutathione beads, 16-mer random dsDNA library, 0.1% formaldehyde crosslink after washing; high values mean tight binding
FLI1 = molecular target: T1, FLI1 (Homo sapiens, UniProt Q01543 1-452); details: protein: recombinant; tags: N-terminal GST; dsDNA, one strand shown
T1 sequence: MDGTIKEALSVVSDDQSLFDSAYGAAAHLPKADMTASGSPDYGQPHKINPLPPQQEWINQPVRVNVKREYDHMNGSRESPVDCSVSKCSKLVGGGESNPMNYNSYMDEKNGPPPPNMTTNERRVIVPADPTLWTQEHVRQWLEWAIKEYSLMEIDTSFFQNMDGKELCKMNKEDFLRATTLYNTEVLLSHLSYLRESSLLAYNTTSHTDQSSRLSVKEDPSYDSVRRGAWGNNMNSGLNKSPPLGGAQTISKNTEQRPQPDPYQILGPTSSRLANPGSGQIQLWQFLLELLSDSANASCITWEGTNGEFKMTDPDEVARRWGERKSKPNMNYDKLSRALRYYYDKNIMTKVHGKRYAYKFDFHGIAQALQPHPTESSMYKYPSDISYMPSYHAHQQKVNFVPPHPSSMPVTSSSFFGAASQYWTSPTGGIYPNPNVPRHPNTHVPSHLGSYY
In short: (§1)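 Human transcription factors carrying a GST fusion were produced in yeast, bound to glutathione beads, tagged with DNA barcodes and pooled together with a tag-only sample. Each pool was held with 200 nmole of a random double-stranded 16-mer DNA library in Tris/NaCl/DTT/glycerol buffer for 30 min at room temperature, then washed, crosslinked in 0.1% formaldehyde, proximity-ligated with BsaI/T4 ligase (1 h, 37 °C), PCR-amplified and sequenced on an Illumina NextSeq500. Binding signal is the read frequency of each hexamer for a given factor divided by its frequency in the tag-only sample.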

ELK1 = molecular target: T2, ELK1 (Homo sapiens, UniProt P19419 1-428); details: protein: recombinant; tags: N-terminal GST; dsDNA, one strand shown
T2 sequence: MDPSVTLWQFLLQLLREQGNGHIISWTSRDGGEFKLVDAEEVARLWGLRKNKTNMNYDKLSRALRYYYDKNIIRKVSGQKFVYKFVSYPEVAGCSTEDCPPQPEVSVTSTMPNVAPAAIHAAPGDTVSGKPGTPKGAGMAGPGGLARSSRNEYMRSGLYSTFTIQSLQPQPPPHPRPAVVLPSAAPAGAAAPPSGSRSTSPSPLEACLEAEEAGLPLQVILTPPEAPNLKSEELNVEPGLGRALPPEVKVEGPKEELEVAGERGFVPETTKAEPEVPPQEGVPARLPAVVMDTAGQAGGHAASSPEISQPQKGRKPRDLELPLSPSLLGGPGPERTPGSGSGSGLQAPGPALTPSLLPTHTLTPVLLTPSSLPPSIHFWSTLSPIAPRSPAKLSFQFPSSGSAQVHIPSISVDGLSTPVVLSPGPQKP
In short: as §1

GABPA = molecular target: T3, GABPA (Homo sapiens, UniProt Q06546 1-454); details: protein: recombinant; tags: N-terminal GST; dsDNA, one strand shown
T3 sequence: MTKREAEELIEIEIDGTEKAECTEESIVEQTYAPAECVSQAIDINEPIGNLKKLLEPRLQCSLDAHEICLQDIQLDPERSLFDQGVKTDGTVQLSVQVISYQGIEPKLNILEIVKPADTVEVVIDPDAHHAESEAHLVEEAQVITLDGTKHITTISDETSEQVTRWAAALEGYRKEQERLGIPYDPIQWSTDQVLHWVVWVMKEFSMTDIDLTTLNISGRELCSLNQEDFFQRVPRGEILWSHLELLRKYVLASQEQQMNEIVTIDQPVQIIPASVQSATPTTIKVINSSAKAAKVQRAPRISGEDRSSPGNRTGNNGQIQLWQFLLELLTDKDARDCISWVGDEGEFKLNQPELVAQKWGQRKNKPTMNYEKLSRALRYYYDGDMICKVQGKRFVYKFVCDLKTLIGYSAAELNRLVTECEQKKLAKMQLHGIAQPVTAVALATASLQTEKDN
In short: as §1

ERG = molecular target: T4, ERG (Homo sapiens, UniProt P11308 1-479); details: protein: recombinant; tags: N-terminal GST; dsDNA, one strand shown
T4 sequence: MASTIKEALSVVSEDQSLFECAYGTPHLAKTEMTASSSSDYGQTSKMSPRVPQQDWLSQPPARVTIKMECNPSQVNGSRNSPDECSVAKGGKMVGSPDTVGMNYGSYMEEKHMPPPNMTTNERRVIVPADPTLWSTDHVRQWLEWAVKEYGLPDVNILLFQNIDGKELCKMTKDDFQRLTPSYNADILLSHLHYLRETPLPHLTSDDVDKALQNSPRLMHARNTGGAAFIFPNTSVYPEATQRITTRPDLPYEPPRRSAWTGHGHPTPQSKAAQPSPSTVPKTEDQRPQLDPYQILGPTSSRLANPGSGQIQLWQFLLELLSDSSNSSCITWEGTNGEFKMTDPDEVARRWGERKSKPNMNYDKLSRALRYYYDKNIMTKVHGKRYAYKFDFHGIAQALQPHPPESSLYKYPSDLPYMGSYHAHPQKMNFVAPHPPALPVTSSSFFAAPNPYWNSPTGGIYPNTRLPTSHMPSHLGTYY
In short: as §1

ELF1 = ELF1 (Homo sapiens, UniProt P32519 1-619); details: protein: recombinant; tags: N-terminal GST; dsDNA, one strand shown
In short: as §1

EHF = molecular target: T5, EHF (Homo sapiens, UniProt Q9NZC4 1-300); details: protein: recombinant; tags: N-terminal GST; dsDNA, one strand shown
T5 sequence: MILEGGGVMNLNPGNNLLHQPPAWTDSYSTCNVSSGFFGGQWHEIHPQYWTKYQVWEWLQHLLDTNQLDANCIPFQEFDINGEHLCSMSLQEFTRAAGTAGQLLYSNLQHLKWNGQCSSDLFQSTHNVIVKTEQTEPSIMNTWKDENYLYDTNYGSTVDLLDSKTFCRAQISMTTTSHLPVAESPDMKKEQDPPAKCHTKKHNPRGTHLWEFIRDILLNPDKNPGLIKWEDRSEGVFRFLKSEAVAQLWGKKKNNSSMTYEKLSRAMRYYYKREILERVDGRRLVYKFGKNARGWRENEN
In short: as §1

SPI1 = SPI1 (Homo sapiens, UniProt P17947 1-270); details: protein: recombinant; tags: N-terminal GST; dsDNA, one strand shown
In short: as §1

SPIB = SPIB (Homo sapiens, UniProt Q01892 1-262); details: protein: recombinant; tags: N-terminal GST; dsDNA, one strand shown
In short: as §1

ELK3 = molecular target: T6, ELK3 (Homo sapiens, UniProt P41970 1-407); details: protein: recombinant; tags: N-terminal GST; dsDNA, one strand shown
T6 sequence: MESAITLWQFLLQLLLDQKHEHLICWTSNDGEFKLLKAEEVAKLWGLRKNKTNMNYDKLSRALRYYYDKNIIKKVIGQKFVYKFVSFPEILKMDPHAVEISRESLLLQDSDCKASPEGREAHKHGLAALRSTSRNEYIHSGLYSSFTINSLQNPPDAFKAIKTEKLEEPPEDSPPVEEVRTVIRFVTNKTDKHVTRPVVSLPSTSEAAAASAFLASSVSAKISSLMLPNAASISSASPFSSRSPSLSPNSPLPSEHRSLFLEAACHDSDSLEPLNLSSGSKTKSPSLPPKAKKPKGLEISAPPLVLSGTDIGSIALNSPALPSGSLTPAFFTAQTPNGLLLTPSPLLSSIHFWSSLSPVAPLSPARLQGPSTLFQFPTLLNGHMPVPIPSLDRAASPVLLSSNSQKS
In short: as §1

FEV = molecular target: T7, FEV (Homo sapiens, UniProt Q99581 1-238); details: protein: recombinant; tags: N-terminal GST; dsDNA, one strand shown
T7 sequence: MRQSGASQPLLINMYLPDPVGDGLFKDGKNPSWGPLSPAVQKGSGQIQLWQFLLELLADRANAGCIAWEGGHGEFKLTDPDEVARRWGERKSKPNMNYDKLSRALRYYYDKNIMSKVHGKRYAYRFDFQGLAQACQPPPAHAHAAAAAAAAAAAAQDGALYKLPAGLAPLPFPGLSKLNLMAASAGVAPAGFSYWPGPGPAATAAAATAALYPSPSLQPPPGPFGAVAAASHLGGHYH
In short: as §1

ETV5 = ETV5 (Homo sapiens, UniProt P41161 1-510); details: protein: recombinant; tags: N-terminal GST; dsDNA, one strand shown
In short: as §1

HSF1 = HSF1 (Homo sapiens, UniProt Q00613 1-529); details: protein: recombinant; tags: N-terminal GST; chain copies: 3; dsDNA, one strand shown
In short: as §1

SPIC = molecular target: T8, SPIC (Homo sapiens, UniProt Q8N5J4 1-248); details: protein: recombinant; tags: N-terminal GST; dsDNA, one strand shown
T8 sequence: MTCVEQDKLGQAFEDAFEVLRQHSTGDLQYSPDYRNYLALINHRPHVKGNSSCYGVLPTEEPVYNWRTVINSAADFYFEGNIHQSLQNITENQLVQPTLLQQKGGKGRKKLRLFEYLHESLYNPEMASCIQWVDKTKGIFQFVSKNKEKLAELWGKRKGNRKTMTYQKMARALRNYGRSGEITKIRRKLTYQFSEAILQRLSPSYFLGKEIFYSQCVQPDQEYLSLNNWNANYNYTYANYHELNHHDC
In short: as §1

ELF4 = ELF4 (Homo sapiens, UniProt Q99607 1-663); details: protein: recombinant; tags: N-terminal GST; dsDNA, one strand shown
In short: as §1

ELK4 = molecular target: T9, ELK4 (Homo sapiens, UniProt P28324-2 1-405); details: protein: recombinant; tags: N-terminal GST; dsDNA, one strand shown
T9 sequence: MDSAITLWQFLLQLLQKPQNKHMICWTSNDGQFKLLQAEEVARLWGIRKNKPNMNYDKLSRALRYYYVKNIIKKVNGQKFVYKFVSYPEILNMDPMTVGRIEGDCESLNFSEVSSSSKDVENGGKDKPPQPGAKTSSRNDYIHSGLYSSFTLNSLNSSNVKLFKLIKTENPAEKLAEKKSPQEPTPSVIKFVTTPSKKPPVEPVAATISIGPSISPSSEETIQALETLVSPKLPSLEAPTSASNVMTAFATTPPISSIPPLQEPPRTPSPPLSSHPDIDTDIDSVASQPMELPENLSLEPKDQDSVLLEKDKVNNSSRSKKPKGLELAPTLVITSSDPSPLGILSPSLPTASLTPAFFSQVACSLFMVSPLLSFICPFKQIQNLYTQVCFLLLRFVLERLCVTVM
In short: as §1

ETV2 = molecular target: T10, ETV2 (Homo sapiens, UniProt O00321 1-342); details: protein: recombinant; tags: N-terminal GST; dsDNA, one strand shown
T10 sequence: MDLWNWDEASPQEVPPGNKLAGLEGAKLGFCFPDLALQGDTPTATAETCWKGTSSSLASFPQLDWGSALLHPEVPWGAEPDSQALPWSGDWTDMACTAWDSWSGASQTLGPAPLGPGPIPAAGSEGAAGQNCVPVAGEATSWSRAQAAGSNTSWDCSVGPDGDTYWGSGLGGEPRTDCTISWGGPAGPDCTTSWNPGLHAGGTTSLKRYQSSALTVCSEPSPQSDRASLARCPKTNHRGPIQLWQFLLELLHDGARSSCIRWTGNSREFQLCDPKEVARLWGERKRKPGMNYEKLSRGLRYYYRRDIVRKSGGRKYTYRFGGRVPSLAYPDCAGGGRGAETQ
In short: as §1

CRX = CRX (Homo sapiens, UniProt O43186 1-299); details: protein: recombinant; tags: N-terminal GST; dsDNA, one strand shown
In short: as §1

ETV1 = ETV1 (Homo sapiens, UniProt P50549 1-477); details: protein: recombinant; tags: N-terminal GST; dsDNA, one strand shown
In short: as §1

Sequence of HSF1 (Q00613 whole entry): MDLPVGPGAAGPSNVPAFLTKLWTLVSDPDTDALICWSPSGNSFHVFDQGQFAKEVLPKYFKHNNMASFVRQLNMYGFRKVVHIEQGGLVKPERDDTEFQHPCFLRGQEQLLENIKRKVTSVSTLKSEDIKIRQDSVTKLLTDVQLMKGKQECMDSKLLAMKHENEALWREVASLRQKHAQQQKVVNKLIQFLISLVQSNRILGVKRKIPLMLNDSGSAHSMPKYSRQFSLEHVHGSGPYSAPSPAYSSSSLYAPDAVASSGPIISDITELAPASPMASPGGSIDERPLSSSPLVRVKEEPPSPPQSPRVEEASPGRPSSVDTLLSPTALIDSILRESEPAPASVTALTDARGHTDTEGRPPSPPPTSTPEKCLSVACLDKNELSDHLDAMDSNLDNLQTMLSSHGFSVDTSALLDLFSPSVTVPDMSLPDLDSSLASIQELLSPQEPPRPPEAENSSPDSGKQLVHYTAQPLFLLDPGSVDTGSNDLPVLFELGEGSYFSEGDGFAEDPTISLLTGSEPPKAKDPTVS
Sequence of ETV1 (P50549 whole entry): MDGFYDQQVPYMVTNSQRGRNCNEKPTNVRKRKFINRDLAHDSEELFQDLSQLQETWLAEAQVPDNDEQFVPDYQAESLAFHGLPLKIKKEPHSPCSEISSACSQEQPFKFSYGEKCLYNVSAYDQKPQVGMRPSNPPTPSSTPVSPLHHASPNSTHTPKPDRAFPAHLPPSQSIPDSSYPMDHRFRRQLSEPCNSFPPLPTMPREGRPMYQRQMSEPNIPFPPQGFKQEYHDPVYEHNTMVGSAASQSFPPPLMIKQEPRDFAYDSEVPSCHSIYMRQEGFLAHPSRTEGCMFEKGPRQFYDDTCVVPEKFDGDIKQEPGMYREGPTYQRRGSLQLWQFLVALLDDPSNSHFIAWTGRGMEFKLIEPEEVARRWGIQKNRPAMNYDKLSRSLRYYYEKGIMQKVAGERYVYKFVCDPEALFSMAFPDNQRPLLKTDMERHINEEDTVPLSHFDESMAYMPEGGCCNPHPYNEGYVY
Sequence of ELF4 (Q99607 whole entry): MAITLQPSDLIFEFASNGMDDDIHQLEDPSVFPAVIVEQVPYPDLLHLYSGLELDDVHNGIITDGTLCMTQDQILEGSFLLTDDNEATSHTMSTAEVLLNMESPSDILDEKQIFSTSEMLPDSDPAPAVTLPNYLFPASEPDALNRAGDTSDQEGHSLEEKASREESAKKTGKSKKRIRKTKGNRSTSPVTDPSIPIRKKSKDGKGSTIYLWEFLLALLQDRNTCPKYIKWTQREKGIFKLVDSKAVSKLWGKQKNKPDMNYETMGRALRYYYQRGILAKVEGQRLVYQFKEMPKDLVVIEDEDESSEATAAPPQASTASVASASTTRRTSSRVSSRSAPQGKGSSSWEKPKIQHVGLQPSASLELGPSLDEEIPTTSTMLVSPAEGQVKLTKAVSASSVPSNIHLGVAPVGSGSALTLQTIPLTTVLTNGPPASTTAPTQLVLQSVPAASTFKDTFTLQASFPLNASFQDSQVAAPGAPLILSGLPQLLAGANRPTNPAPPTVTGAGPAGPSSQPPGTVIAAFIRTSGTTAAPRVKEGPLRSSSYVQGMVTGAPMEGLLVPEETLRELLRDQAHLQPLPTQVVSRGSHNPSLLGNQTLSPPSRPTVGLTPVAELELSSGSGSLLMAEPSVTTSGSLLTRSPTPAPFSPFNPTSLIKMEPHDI
Sequence of CRX (O43186 whole entry): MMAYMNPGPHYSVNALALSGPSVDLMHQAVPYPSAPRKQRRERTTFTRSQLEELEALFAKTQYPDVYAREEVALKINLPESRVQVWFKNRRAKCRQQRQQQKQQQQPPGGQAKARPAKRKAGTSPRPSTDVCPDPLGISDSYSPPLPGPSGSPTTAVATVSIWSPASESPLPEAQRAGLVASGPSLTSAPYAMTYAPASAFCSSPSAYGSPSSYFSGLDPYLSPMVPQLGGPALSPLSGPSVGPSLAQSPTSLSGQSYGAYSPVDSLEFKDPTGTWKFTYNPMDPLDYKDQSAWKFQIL
Sequence of ETV5 (P41161 whole entry): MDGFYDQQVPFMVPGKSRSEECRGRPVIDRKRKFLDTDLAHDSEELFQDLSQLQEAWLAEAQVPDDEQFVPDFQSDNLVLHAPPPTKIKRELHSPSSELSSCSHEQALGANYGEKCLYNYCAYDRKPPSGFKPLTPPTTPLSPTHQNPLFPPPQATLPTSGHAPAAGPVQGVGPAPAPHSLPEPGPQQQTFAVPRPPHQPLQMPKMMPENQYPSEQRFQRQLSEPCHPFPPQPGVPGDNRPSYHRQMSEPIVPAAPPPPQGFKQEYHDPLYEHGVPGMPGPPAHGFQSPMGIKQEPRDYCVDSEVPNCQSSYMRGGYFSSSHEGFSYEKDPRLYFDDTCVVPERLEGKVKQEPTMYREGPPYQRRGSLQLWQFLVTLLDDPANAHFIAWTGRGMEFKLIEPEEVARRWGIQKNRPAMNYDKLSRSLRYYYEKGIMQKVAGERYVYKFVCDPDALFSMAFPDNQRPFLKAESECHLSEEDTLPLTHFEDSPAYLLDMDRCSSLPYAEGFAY
Sequence of ELF1 (P32519 whole entry): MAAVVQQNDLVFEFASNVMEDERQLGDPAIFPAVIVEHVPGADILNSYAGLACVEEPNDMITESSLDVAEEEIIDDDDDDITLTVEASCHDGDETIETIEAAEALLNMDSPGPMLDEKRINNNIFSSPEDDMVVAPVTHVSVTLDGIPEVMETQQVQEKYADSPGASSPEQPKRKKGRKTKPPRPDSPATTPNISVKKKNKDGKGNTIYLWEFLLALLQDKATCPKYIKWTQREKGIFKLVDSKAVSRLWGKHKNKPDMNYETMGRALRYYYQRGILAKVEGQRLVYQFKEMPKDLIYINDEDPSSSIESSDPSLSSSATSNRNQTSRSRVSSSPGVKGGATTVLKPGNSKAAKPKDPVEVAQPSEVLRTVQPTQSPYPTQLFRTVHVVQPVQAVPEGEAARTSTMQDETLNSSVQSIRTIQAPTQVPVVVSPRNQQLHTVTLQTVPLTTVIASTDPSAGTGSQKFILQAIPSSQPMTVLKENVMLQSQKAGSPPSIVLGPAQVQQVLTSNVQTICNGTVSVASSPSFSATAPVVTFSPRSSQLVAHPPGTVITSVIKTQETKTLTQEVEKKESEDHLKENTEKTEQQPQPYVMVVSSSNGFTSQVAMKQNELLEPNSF
Sequence of SPIB (Q01892 whole entry): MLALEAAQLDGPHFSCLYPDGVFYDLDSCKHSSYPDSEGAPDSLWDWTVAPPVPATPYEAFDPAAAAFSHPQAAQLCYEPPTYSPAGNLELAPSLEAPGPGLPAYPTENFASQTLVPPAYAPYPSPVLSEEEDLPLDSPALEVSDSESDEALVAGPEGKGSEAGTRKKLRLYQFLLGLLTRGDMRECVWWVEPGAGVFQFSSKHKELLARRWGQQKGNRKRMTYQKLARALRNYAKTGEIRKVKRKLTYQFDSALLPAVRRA

## TTACGA
FLI1
  binding signal: 1.21 fold enrichment (6-mer frequency, TF over GST control)
ELK1
  binding signal: 1.14 fold enrichment (6-mer frequency, TF over GST control)
GABPA
  binding signal: 1.18 fold enrichment (6-mer frequency, TF over GST control)
ERG
  binding signal: 1.06 fold enrichment (6-mer frequency, TF over GST control)
ELF1
  binding signal: 1.14 fold enrichment (6-mer frequency, TF over GST control)
EHF
  binding signal: 1.07 fold enrichment (6-mer frequency, TF over GST control)
SPI1
  binding signal: 1.09 fold enrichment (6-mer frequency, TF over GST control)
SPIB
  binding signal: 1.07 fold enrichment (6-mer frequency, TF over GST control)
ELK3
  binding signal: 1.09 fold enrichment (6-mer frequency, TF over GST control)
FEV
  binding signal: 1.11 fold enrichment (6-mer frequency, TF over GST control)
ETV5
  binding signal: 1.07 fold enrichment (6-mer frequency, TF over GST control)
HSF1
  binding signal: 1.46 fold enrichment (6-mer frequency, TF over GST control)
SPIC
  binding signal: 1.02 fold enrichment (6-mer frequency, TF over GST control)
ELF4
  binding signal: 1.16 fold enrichment (6-mer frequency, TF over GST control)
ELK4
  binding signal: 1.16 fold enrichment (6-mer frequency, TF over GST control)
ETV2
  binding signal: 1.17 fold enrichment (6-mer frequency, TF over GST control)
CRX
  binding signal: 1.89 fold enrichment (6-mer frequency, TF over GST control)
ETV1
  binding signal: 1.16 fold enrichment (6-mer frequency, TF over GST control)
